Data: PubChem BioAssay AID1159580 (chemical genetic matrix, 2015)
Out of some 5,500 compounds screened, about 2,000 (36%) were called active. Not shown: some 18% with an inconclusive outcome. No stated cut-off is given here; in the data, active means normalized growth mostly below about 0.91 (no sharp cut-off); inconclusive means no clear call, values can overlap the other calls; inactive means mostly above about 0.92. The list shows a part of the results.

Experiment: chemical genetic growth profiling, strain panel (AID 1159580);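 further: tested at 20 µM; growth read once vehicle control cultures reached saturation at 30 °C; 1 = growth at the plate median or of vehicle wells; lower values mean less growth of the strain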
Conditions: growth OD

Measured: normalized growth

Nc1ccc(N=Nc2ccccc2)c(N)n1
inactive: S. cerevisiae deletion strains, locus YJR075W, strain HOC1, active compounds read low 0.991 | S. cerevisiae deletion strains, locus YKL009W, strain mrt4, active compounds read low 0.933 | S. cerevisiae deletion strains, locus YKL068W, active compounds read low 1.02 | S. cerevisiae deletion strains, locus YKL085W, strain MDH1 (second series), active compounds read low 1.01 | S. cerevisiae deletion strains, locus YKL085W, strain MDH1, active compounds read low 1.01 | S. cerevisiae deletion strains, locus YKL190W, strain CNB1, active compounds read low 1 | S. cerevisiae deletion strains, locus YKR026C, strain gcn3, active compounds read low 0.969 | S. cerevisiae deletion strains, locus YKR091W, strain srl3, active compounds read low 0.959 | S. cerevisiae deletion strains, locus YLR058C, strain SHM2, active compounds read low 1 | S. cerevisiae deletion strains, locus YLR102C, strain apc9, active compounds read low 1.02 | S. cerevisiae deletion strains, locus YLR113W, strain HOG1, active compounds read low 0.997 | S. cerevisiae deletion strains, locus YLR268W, strain sec22, active compounds read low 0.982 | S. cerevisiae deletion strains, locus YLR330W, strain CHS5, active compounds read low 0.992 | S. cerevisiae deletion strains, locus YLR342W, strain FKS1 (second series), active compounds read low 0.916 | S. cerevisiae deletion strains, locus YLR357W, strain rsc2, active compounds read low 1.04 | S. cerevisiae deletion strains, locus YLR370C, strain arc18, active compounds read low 0.946 | S. cerevisiae deletion strains, locus YLR371W, strain rom2, active compounds read low 1.03 | S. cerevisiae deletion strains, locus YLR384C, strain iki3, active compounds read low 0.972 | S. cerevisiae deletion strains, locus YLR418C, strain cdc73, active compounds read low 0.881 | S. cerevisiae deletion strains, locus YML016C, strain PPZ1, active compounds read low 0.987 | S. cerevisiae deletion strains, locus YML032C, strain rad52, active compounds read low 0.938 | S. cerevisiae deletion strains, locus YML124C, strain tub3, active compounds read low 1.02 | S. cerevisiae deletion strains, locus YMR078C, strain ctf18, active compounds read low 1.01 | S. cerevisiae deletion strains, locus YMR125W, strain sto1, active compounds read low 0.962 | S. cerevisiae deletion strains, locus YMR129W, active compounds read low 0.978 | S. cerevisiae deletion strains, locus YMR223W, strain ubp8, active compounds read low 0.92 | S. cerevisiae deletion strains, locus YMR231W, strain pep5, active compounds read low 0.971 | S. cerevisiae deletion strains, locus YMR263W, strain SAP30, active compounds read low 0.927 | S. cerevisiae deletion strains, locus YMR307W, strain GAS1, active compounds read low 1.21 | S. cerevisiae deletion strains, locus YNL067W, strain RPL9B, active compounds read low 0.922 | S. cerevisiae deletion strains, locus YNL128W, strain TEP1, active compounds read low 0.966 | S. cerevisiae deletion strains, locus YNL153C, strain GIM3, active compounds read low 0.975 | S. cerevisiae deletion strains, locus YNL183C, strain NPR1, active compounds read low 0.934 | S. cerevisiae deletion strains, locus YNL233W, strain BNI4, active compounds read low 0.937 | S. cerevisiae deletion strains, locus YNL250W, strain rad50, active compounds read low 1.02 | S. cerevisiae deletion strains, locus YNL271C, strain bni1, active compounds read low 0.995 | S. cerevisiae deletion strains, locus YNL298W, strain CLA4, active compounds read low 0.928 | S. cerevisiae deletion strains, locus YNL322C, strain KRE1 (second series), active compounds read low 1.03 | S. cerevisiae deletion strains, locus YNL322C, strain KRE1, active compounds read low 1.01 | S. cerevisiae deletion strains, locus YNR049C, strain mso1, active compounds read low 0.965 | S. cerevisiae deletion strains, locus YNR052C, strain pop2, active compounds read low 0.936 | S. cerevisiae deletion strains, locus YOL012C, strain htz1 1.24 | S. cerevisiae deletion strains, locus YOL147C, strain pex11, active compounds read low 0.982 | S. cerevisiae deletion strains, locus YOR061W, strain CKA2, active compounds read low 0.995 | S. cerevisiae deletion strains, locus YOR069W, strain VPS5, active compounds read low 0.998 | S. cerevisiae deletion strains, locus YOR080W, strain dia2, active compounds read low 0.967 | S. cerevisiae deletion strains, locus YOR136W, strain idh2, active compounds read low 1.01 | S. cerevisiae deletion strains, locus YOR144C, strain elg1, active compounds read low 1.01 | S. cerevisiae deletion strains, locus YOR184W, strain ser1, active compounds read low 1.02 | S. cerevisiae deletion strains, locus YOR231W, strain MKK1, active compounds read low 0.942 | S. cerevisiae deletion strains, locus YOR316C, strain cot1, active compounds read low 1.02 | S. cerevisiae deletion strains, locus YPL055C, strain LGE1, active compounds read low 0.934 | S. cerevisiae deletion strains, locus YPL106C, strain sse1, active compounds read low 0.978 | S. cerevisiae deletion strains, locus YPL241C, strain CIN2, active compounds read low 0.998 | S. cerevisiae deletion strains, locus YPL256C, strain CLN2, active compounds read low 0.962 | S. cerevisiae deletion strains, locus YPR119W, strain clb2, active compounds read low 1.02 | S. cerevisiae deletion strains, locus YPR141C, strain kar3, active compounds read low 1.04 | S. cerevisiae deletion strains, locus YPR163C, strain tif3, active compounds read low 0.952 | S. cerevisiae deletion strains, locus YPR167C, strain met16, active compounds read low 1.02 | S. cerevisiae deletion strains, strain wtn01, active compounds read low 0.964 | S. cerevisiae strains, strain wild type, active compounds read low 0.987
active: S. cerevisiae deletion strains, locus YKL160W, strain elf1, active compounds read low 0.772 | S. cerevisiae deletion strains, locus YKR001C, strain vps1, active compounds read low 0.885 | S. cerevisiae deletion strains, locus YLL001W, strain dnm1, active compounds read low 0.8 | S. cerevisiae deletion strains, locus YLL026W, active compounds read low 0.825 | S. cerevisiae deletion strains, locus YLL041C, strain sdh2, active compounds read low 0.896 | S. cerevisiae deletion strains, locus YLR027C, strain aat2, active compounds read low 0.802 | S. cerevisiae deletion strains, locus YLR039C, strain RIC1, active compounds read low 0.596 | S. cerevisiae deletion strains, locus YLR221C, strain rsa3, active compounds read low 0.7 | S. cerevisiae deletion strains, locus YLR258W, strain gsy2, active compounds read low 0.771 | S. cerevisiae deletion strains, locus YLR262C, strain YPT6 (second series), active compounds read low 0.351 | S. cerevisiae deletion strains, locus YLR262C, strain YPT6, active compounds read low 0.574 | S. cerevisiae deletion strains, locus YLR320W, strain mms22, active compounds read low 0.429 | S. cerevisiae deletion strains, locus YLR342W, strain FKS1, active compounds read low 0.861 | S. cerevisiae deletion strains, locus YML120C, strain ndi1, active compounds read low 0.79 | S. cerevisiae deletion strains, locus YMR058W, strain fet3, active compounds read low 0.716 | S. cerevisiae deletion strains, locus YMR205C, strain PFK2, active compounds read low 0.568 | S. cerevisiae deletion strains, locus YNL071W, strain lat1, active compounds read low 0.261 | S. cerevisiae deletion strains, locus YNL209W, strain ssb2, active compounds read low 0.791 | S. cerevisiae deletion strains, locus YNL248C, strain rpa49, active compounds read low 0.814 | S. cerevisiae deletion strains, locus YNL307C, strain MCK1, active compounds read low 0.798 | S. cerevisiae deletion strains, locus YOL006C, strain TOP1, active compounds read low 0.332 | S. cerevisiae deletion strains, locus YOR001W, strain rrp6, active compounds read low 0.753 | S. cerevisiae deletion strains, locus YOR070C, strain gyp1, active compounds read low 0.774 | S. cerevisiae deletion strains, locus YOR083W, strain WHI5, active compounds read low 0.784 | S. cerevisiae deletion strains, locus YOR106W, strain vam3, active compounds read low 0.563 | S. cerevisiae deletion strains, locus YOR265W, strain rbl2, active compounds read low 0.903 | S. cerevisiae deletion strains, locus YOR270C, strain vph1, active compounds read low 0.243 | S. cerevisiae deletion strains, locus YOR290C, strain snf2, active compounds read low 0.782 | S. cerevisiae deletion strains, locus YPL051W, strain arl3, active compounds read low 0.554 | S. cerevisiae deletion strains, locus YPL078C, strain atp4, active compounds read low 0.741 | S. cerevisiae deletion strains, locus YPL240C, strain hsp82, active compounds read low 0.849
